Measurements: PubChem BioAssay (Tox21)
Records with an inconclusive call do not appear. Activity calls are given as the source filed them. Unless noted, calls come from the whole dose curve.

How the values were obtained:
[1] = Nuclear factor erythroid 2-related factor 2/antioxidant responsive element (Nrf2/ARE) small molecule agonists: qHTS cell viability counter screen in human keratinocytes (AID 1919968; active = well fitted curve in the direction sought with a large enough effect in the repeat runs; an effect the other way counts as inactive or inconclusive; note: nearly all actives have a fitted effect of over 55% in size)
Summary of the method: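 HaCaT ARE reporter line, 1,500 cells/well; 5 h settle, 37 C/5% CO2; cpd in DMSO pinned; 23 h exposure; CellTiter-Fluor, 1 h; fluorescence.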

[2] = Nuclear factor erythroid 2-related factor 2/antioxidant responsive element (Nrf2/ARE) small molecule agonists: luciferase reporter gene qHTS assay in human keratinocytes (AID 1919969); note: nearly all actives have a fitted effect of over 35% in size
[3] = target: Gonadotropin-releasing hormone receptor (Homo sapiens) (UniProt P30968); experiment: Human gonadotropin-releasing hormone receptor (GnRHR) small molecule agonists, calcium flux assay in GnRHR-HEK293 cells (AID 1920063); note: nearly all actives have a fitted effect of over 35% in size
Summary of the method: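 GnRHR-HEK293, 1500 cells/well, 18 h 37 C/5% CO2; Ca dye 1 h 37 C; cpd pinned (DMSO), agonist mode; kinetic FL 480/540, 3 min, 1 s reads; 15 conc, n=3.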

[4] = target: KiSS-1 receptor (Homo sapiens) (UniProt Q969F8); experiment: Human kisspeptin (KISS1R) small molecule agonists, calcium flux assay in KISS1R-HEK293 cells (AID 1920064; active = well fitted curve in the direction sought with a large enough effect in the repeat runs; an effect the other way counts as inactive or inconclusive)
Summary of the method: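 Stable human KISS1R HEK293 line; 18 h plating, 37 C/5% CO2; calcium dye 1 h 37 C; compound pin transfer; kinetic fluorescence Ex/Em 480/540, 3 min.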

[5] = G protein-coupled receptor (GPCR) small molecule agonists, calcium flux assay: HEK293 wild type cell line counter screen (AID 1920065)
Summary of the method: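 Kinetic fluorescence at Ex/Em 480/540, recorded every second over 3 min, served as the read-out after compound addition. Each compound was tested at 15 concentrations in triplicate on cells pre-loaded with calcium dye for 1 h.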

[6] = p53 small molecule agonists, cell-based qHTS assay with human liver microsomes (AID 1963577);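 note: p53 response element beta-lactamase reporter cells with liver microsomes plus NADPH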
Summary of the method: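 16 h, 37 C exposure of p53RE-bla cells to compounds with human liver microsomes and NADPH (0.5 mg/mL final each); detection via LiveBLAzer mixture, 2 h dark at room temperature.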

[7] = p53 small molecule agonists, cell-based qHTS assay with rat liver microsomes (AID 1963578)
Summary of the method: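 With rat liver microsomes and NADPH present (0.5 mg/mL final each), p53RE-bla cells are treated with compound for 16 h at 37 C. LiveBLAzer detection mixture is then applied for 2 h at room temperature in the dark.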

[8] = p53 small molecule agonists, cell-based qHTS assay with human liver microsomes: qHTS cell viability counter screen (AID 1963579); note: nearly all actives have a fitted effect of over 45% in size
Summary of the method: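 In this multiplexed counter screen, the reporter plates were subsequently treated with CellTiter-Glo so that cell viability, reflected by luminescence, could be recorded for p53RE-bla cells dosed 16 h with compounds under microsomal activation (HLM and NADPH).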

[9] = p53 small molecule agonists, cell-based qHTS assay with rat liver microsomes: qHTS cell viability counter screen (AID 1963580); note: nearly all actives have a fitted effect of over 45% in size
Summary of the method: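 Intracellular ATP, by CellTiter-Glo luminescence, defines viability. HCT-116 p53RE-bla cells, 4,000 per well, were compound-treated in the presence of rat liver microsomes and NADPH for 16 h at 37 C.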

[10] = p53 small molecule agonists, cell-based qHTS assay: qHTS cell viability counter screen (AID 1963581); note: nearly all actives have a fitted effect of over 45% in size
Summary of the method: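 HCT-116 p53RE-bla cells, 4,000/well, plated 5 h before compound pin transfer; 16 h at 37 C; bla substrate 2 h RT; then CellTiter-Glo, 30 min RT, luminescence.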

[11] = p53 small molecule agonists, cell-based qHTS assay (AID 1963582; active = well fitted activation curve with a large enough effect in the signal ratio in the repeat runs, not every such curve was filed as active; the % refers to the signal ratio)
Summary of the method: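 Reporter line: p53RE-bla. Pre-incubation 5 h, 37 C, 5% CO2; compound (DMSO, pin tool) 16 h, 37 C; B/G FRET substrate 2 h RT; fluorescence intensity read.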

[12] = target: 5-hydroxytryptamine receptor 2A (Homo sapiens) (UniProt P28223); experiment: 5-hydroxytryptamine receptor 2A (HTR2A) small molecule antagonists, cell-based qHTS assay (AID 1963586); note: nearly all actives have a fitted effect of over 45% in size
Summary of the method: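 Antagonist-mode intracellular calcium assay: DOI (4 nM) added after 5 min compound pre-incubation at room temperature to dye-loaded HTR2A-CHO cells. Fluorescence followed for 3 min, sampled every second.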

[13] = target: 5-hydroxytryptamine receptor 2A (Homo sapiens) (UniProt P28223); experiment: 5-hydroxytryptamine receptor 2A (HTR2A) small molecule agonists, cell-based qHTS assay (AID 1963587); note: nearly all actives have a fitted effect of over 30% in size
Summary of the method: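 Kinetic calcium-flux fluorescence (2 min, 1 sec intervals) after compound addition in agonist mode. HTR2A-CHO cells were cultured 18 h, then dye-loaded 1 h at 37 C.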

[14] = target: Muscarinic acetylcholine receptor M1 (Homo sapiens) (UniProt P11229); experiment: Cholinergic receptor muscarinic 1 (CHRM1) small molecule antagonists, cell-based qHTS assay (AID 1963588); note: nearly all actives have a fitted effect of over 40% in size
Summary of the method: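 CHRM1-CHO calcium-flux assay, antagonist mode. Cells were seeded 18 h, dye-loaded 1 h at 37 C and given compound for 5 min at RT, then acetylcholine was added at 50nM. FDSS fluorescence was read 3 min; 15 concentrations, three runs.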

[15] = target: Muscarinic acetylcholine receptor M1 (Homo sapiens) (UniProt P11229); experiment: Cholinergic receptor muscarinic 1 (CHRM1) small molecule agonists, cell-based qHTS assay (AID 1963589); note: nearly all actives have a fitted effect of over 35% in size
Summary of the method: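 Human M1 in stable CHO line; 18 h plating, 1 h dye load 37 C; cpd added (agonist mode); Ca2+ fluorescence kinetic read, 1 s intervals; 15 conc, 3 runs.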

[16] = cAMP Responsive Elements (CRE) small molecule agonists, cell-based qHTS assay (AID 1963590)
Summary of the method: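 HEK 293T CRE-bla, 2,000 cells/well, 18 h preincubation 37 C/5% CO2; cpds (DMSO) pinned, 3 h; LiveBLAzer B/G FRET substrate, 2 h RT.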

[17] = cAMP Responsive Elements (CRE) small molecule antagonists, cell-based qHTS assay (AID 1963591; active = well fitted inhibition curve with a large enough effect in the signal ratio in the repeat runs, not every such curve was filed as active; the % refers to the signal ratio)
Summary of the method: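 Beta-lactamase reporter read by FRET substrate (LiveBLAzer B/G) after 2 h at room temperature. CRE-bla HEK293T cells had received compound plus 0.25 uM (final) NKH477 for 3 h at 37 °C.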

[18] = target: Beta-2 adrenergic receptor (Homo sapiens) (UniProt P07550); experiment: Adrenergic beta2 receptor (ADRB2) small molecule antagonists, cell-based qHTS assay (AID 1963592); note: series mostly up to about 92 µM; nearly all actives have a fitted effect of over 50% in size
Summary of the method: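 Cells (CHO, stable ADRB2 overexpression) incubated 18-20hr at 37C; compounds added from DMSO; agonist mix (1nM isoproterenol, 100uM IBMX, 25uM Ro-20-1724) added; 0.5hr RT; d2-cAMP and anti-cAMP-cryptate added; 1hr RT; 665/615 nm read.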

[19] = target: Beta-2 adrenergic receptor (Homo sapiens) (UniProt P07550); experiment: Adrenergic beta2 receptor (ADRB2) small molecule agonists, cell-based qHTS assay (AID 1963593);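 note: CHO cells stably overexpressing human ADRB2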
Summary of the method: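 CHO cells stably over-expressing ADRB2 were plated overnight at 37C, then dosed with compounds plus a stimulation mix containing 100uM IBMX and 25uM Ro-20-1724 for 0.5hr at room temperature. cAMP was measured by HTRF competition, 1hr.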

[20] = target: D(2) dopamine receptor (Homo sapiens) (UniProt P14416); experiment: Dopamine D2 receptor (DRD2) small molecule agonists, cell-based qHTS assay (AID 1963594); note: nearly all actives have a fitted effect of over 35% in size
Summary of the method: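 cAMP accumulation in DRD2-HEK293 cells measured by HTRF after 1 h detection; compounds added 10 min before NKH477 (200nM […]) forskolin-analogue stimulation, 30 min at room temperature, with Ro20-1724 present at 0.1 mM final.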

Measured: Potency

KiSS-1 receptor (Homo sapiens), sequence (Q969F8 whole entry, looked up): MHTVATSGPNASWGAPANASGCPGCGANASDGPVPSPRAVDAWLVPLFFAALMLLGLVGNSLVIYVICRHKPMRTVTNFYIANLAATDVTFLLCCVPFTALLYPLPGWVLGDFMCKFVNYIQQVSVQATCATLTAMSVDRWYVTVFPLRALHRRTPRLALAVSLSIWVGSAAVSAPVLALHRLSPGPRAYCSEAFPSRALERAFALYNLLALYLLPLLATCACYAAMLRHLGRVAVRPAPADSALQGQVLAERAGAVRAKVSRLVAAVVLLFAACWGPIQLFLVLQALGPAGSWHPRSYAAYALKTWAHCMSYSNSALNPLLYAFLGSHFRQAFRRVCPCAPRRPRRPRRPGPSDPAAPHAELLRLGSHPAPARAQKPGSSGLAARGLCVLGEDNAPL
Beta-2 adrenergic receptor (Homo sapiens), sequence (P07550 whole entry, looked up): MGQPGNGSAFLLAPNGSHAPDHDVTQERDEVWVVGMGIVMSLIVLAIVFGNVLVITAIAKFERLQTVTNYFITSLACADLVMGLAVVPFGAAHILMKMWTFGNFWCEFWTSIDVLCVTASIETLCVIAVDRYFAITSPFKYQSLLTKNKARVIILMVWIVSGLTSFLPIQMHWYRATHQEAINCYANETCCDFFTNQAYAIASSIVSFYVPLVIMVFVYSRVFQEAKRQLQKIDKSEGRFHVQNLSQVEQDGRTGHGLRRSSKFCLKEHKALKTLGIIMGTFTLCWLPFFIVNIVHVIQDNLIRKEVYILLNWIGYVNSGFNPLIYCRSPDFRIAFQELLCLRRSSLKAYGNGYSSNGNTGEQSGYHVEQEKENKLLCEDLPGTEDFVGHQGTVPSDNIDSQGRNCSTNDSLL
5-hydroxytryptamine receptor 2A (Homo sapiens), sequence (P28223 whole entry, looked up): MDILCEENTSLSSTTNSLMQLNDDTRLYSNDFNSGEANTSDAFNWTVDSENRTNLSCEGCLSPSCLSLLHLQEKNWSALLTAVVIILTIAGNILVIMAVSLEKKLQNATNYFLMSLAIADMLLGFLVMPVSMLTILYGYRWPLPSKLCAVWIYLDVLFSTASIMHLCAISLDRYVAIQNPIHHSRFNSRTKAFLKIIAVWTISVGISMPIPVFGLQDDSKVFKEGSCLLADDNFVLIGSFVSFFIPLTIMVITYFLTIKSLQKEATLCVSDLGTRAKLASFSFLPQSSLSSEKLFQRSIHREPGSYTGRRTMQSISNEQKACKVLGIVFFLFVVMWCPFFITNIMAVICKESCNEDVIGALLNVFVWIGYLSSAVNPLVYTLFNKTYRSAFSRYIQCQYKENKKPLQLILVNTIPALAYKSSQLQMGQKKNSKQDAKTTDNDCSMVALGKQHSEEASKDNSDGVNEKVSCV
Gonadotropin-releasing hormone receptor (Homo sapiens), sequence (P30968 whole entry, looked up): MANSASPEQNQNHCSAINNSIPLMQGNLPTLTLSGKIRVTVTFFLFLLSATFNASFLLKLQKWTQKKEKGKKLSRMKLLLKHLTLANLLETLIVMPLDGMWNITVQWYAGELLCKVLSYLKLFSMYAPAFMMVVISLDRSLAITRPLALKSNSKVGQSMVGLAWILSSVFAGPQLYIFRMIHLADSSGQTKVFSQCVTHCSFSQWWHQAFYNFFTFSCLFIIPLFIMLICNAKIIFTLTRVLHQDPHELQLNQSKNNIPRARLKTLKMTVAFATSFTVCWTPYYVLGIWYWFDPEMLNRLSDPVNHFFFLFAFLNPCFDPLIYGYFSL
Muscarinic acetylcholine receptor M1 (Homo sapiens), sequence (P11229 whole entry, looked up): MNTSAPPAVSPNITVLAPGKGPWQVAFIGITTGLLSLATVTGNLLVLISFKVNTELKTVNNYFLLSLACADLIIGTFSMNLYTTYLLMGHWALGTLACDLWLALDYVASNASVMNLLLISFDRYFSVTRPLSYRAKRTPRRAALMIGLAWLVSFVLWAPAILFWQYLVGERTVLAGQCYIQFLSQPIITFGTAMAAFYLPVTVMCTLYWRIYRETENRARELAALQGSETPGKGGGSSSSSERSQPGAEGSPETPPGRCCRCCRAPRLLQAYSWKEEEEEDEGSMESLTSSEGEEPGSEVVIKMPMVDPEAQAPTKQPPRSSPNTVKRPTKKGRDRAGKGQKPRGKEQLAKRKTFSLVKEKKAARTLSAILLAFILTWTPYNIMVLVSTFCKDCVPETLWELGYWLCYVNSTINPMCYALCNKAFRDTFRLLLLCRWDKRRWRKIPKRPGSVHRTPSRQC
D(2) dopamine receptor (Homo sapiens), sequence (P14416 whole entry, looked up): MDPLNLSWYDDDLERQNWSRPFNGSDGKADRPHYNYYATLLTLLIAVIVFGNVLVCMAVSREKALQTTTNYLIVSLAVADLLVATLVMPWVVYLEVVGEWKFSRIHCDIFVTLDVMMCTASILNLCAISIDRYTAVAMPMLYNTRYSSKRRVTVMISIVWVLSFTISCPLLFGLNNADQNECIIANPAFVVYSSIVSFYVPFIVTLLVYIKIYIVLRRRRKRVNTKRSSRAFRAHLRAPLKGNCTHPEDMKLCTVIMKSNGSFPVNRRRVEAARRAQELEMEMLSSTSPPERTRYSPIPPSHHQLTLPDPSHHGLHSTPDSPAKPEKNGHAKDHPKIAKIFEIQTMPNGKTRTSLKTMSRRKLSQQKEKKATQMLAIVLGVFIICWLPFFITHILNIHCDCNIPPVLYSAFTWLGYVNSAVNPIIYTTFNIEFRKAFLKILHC

FC(F)(F)C(F)(F)C(F)(F)C(F)(F)C(F)(F)C(F)(F)CCI
inactive: all assays above

NC(=O)Nc1ccccc1
inactive: all assays above

COC(=O)c1cc(Cl)c(NC(C)=O)cc1OC
inactive: all assays above

CO[Si](CCCCl)(OC)OC
inactive: all assays above

Cn1c(=O)c2[nH]c(Br)nc2n(C)c1=O
inactive: all assays above

CCOc1c(N2CCOCC2)cnn(C)c1=O
inactive: all assays above

COC(=O)N[C@H](C(=O)N[C@@H](Cc1ccccc1)[C@@H](O)CN(Cc1ccc(-c2ccccn2)cc1)NC(=O)[C@@H](NC(=O)OC)C(C)(C)C)C(C)(C)C
inactive: all assays above
